By AC50 is commonly meant the midpoint of the concentration-response curve, whichever way the signal moves.

Active and inactive are the calls of the source. How the source made its calls: active means hit-call score of the fitted dose curve at least 0.9, where 1 is the maximum; inactive means score below 0.9.

Holding throughout (conditions): mRNA level, 48 h; actives raise or lower the signal
Read-out in assay [1]: Cytochrome P450 3A4 (Homo sapiens) (UniProt P08684)
Briefly: LTEA_HepaRG_CYP3A4: Life Technologies and Expression Analysis (LTEA) Assay for CYP3A4 using HepaRG (AID 2283487). The essentials:
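In a human hepatic line (HepaRG), duplicate wells were treated 48 h with up to 100 uM chemical in half-log dilutions. Endpoint: CYP3A4 mRNA induction or loss relative to 0.5% DMSO vehicle, by qRT-PCR.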

Read-out in assay [2]: DNA damage-inducible transcript 3 (DDIT3), DDIT3 (gene 1649)
Kind of assay: LTEA_HepaRG_DDIT3: Life Technologies and Expression Analysis (LTEA) Assay for DNA damage-inducible transcript 3 (DDIT3) using HepaRG (AID 2283488). The procedure, abridged:
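Eight-point concentration-response (100 uM highest, half-log dilutions) in HepaRG, 48 h, duplicate wells. Endpoint: qRT-PCR mRNA, normalized (ACTB, GAPDH, POLR2A), bidirectional fitting with DMSO as baseline.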

Read-out in assay [3]: Pro-epidermal growth factor (Homo sapiens) (UniProt P01133)
Kind of assay: LTEA_HepaRG_EGF: Life Technologies and Expression Analysis (LTEA) Assay for Epidermal growth factor (EGF) using HepaRG (AID 2283489). The essentials:
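EGF expression changes in human HepaRG cells are scored by bidirectional fitting relative to 0.5% DMSO controls. Chemicals are tested at eight half-log concentrations up to 100 uM for 48 h in serum-free induction medium.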

Read-out in assay [4]: Early growth response protein 1 (EGR1) transcription factor, EGR1 (gene 1958)
Briefly: LTEA_HepaRG_EGR1: Life Technologies and Expression Analysis (LTEA) Assay for Early growth response protein 1 (EGR1) transcription factor using HepaRG (AID 2283490). The essentials: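 EGR1 transcript levels quantified by qRT-PCR (Fluidigm arrays) against three housekeeping genes after 48 h chemical exposure of HepaRG cells. Eight-point half-log series topping at 100 uM, 0.5% DMSO vehicle, analyzed for gain or loss.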

Read-out in assay [5]: Ezrin (EZR), EZR (gene 7430)
Kind of assay: LTEA_HepaRG_EZR: Life Technologies and Expression Analysis (LTEA) Assay for Ezrin (EZR) using HepaRG (AID 2283491). The essentials:
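Gain or loss of EZR mRNA is scored relative to 0.5% DMSO in human HepaRG cultures treated 48 h with test chemicals in duplicate, eight half-log concentrations from 100 uM.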

Read-out in assay [6]: Cytochrome P450 3A7 (Homo sapiens) (UniProt P24462)
Briefly: LTEA_HepaRG_CYP3A7: Life Technologies and Expression Analysis (LTEA) Assay for CYP3A7 using HepaRG (AID 2283492). The procedure, abridged: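 Cells were thawed, plated, cultured 48 h, then treated for a further 48 h with chemicals (eight-point half-log series from 100 uM, 0.5% DMSO). RNA was isolated and CYP3A7 expression quantified by qRT-PCR normalised to ACTB, GAPDH and POLR2A.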

Read-out in another assay: CYP3A5 (gene 1577)
Briefly: LTEA_HepaRG_CYP3A5: Life Technologies and Expression Analysis (LTEA) Assay for CYP3A5 using HepaRG (AID 2283493). The procedure, abridged: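 Readout was CYP3A5 mRNA by qRT-PCR. HepaRG cultures were exposed for 48 h in serum-free induction medium to chemicals at up to 100 uM, and responses were fitted in both directions relative to DMSO vehicle.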

Read-out in assay [7]: Fatty Acid-Binding Protein 1 (FABP1), FABP1 (gene 2168)
Briefly: LTEA_HepaRG_FABP1: Life Technologies and Expression Analysis (LTEA) Assay for Fatty Acid-Binding Protein 1 (FABP1) using HepaRG (AID 2283494). The procedure, abridged:
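FABP1 expression by TaqMan qRT-PCR, normalised to three housekeeping genes, in HepaRG cells after 48 h chemical treatment. Eight-point half-log series topping at 100 uM in 0.5% DMSO, duplicates; gain or loss fitted relative to vehicle.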

Read-out in assay [8]: Cytochrome P450 4A22 (Homo sapiens) (UniProt Q5TCH4)
Briefly: LTEA_HepaRG_CYP4A22: Life Technologies and Expression Analysis (LTEA) Assay for Cytochrome P450 4A22 (CYP4A22) using HepaRG (AID 2283495). The procedure, abridged:
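Cryopreserved HepaRG cells, plated and cultured 48 h, then switched to serum-free induction medium and treated 48 h (duplicates, up to 100 uM, half-log steps, 0.5% DMSO). Expression change of CYP4A22 was fitted bidirectionally against vehicle.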

Read-out in assay [9]: Cytochrome P450 7A1 (Homo sapiens) (UniProt P22680)
Kind of assay: LTEA_HepaRG_CYP7A1: Life Technologies and Expression Analysis (LTEA) Assay for Cytochrome P450 7A1 (CYP7A1) using HepaRG (AID 2283496). The essentials:
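Using 0.5% DMSO as vehicle and baseline, chemicals were tested in duplicate over an 8-point range from 100 uM on HepaRG cells for 48 h; qRT-PCR signals were normalised to ACTB, GAPDH and POLR2A.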

Cytochrome P450 3A4 (Homo sapiens), sequence (P08684 whole entry, looked up): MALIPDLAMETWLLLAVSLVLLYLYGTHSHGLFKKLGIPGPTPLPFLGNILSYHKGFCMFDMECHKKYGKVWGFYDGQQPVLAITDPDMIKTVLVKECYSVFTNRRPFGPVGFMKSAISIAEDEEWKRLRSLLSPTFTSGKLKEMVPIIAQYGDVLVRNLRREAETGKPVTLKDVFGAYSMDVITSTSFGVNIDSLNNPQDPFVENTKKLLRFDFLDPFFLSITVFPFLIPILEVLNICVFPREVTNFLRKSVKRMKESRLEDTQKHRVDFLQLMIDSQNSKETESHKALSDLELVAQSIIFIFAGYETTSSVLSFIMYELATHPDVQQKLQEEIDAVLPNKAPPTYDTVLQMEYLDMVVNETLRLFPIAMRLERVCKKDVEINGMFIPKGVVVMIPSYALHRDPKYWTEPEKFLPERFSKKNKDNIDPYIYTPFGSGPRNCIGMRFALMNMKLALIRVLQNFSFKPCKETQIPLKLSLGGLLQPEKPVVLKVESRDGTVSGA
Cytochrome P450 3A7 (Homo sapiens), sequence (P24462 whole entry, looked up): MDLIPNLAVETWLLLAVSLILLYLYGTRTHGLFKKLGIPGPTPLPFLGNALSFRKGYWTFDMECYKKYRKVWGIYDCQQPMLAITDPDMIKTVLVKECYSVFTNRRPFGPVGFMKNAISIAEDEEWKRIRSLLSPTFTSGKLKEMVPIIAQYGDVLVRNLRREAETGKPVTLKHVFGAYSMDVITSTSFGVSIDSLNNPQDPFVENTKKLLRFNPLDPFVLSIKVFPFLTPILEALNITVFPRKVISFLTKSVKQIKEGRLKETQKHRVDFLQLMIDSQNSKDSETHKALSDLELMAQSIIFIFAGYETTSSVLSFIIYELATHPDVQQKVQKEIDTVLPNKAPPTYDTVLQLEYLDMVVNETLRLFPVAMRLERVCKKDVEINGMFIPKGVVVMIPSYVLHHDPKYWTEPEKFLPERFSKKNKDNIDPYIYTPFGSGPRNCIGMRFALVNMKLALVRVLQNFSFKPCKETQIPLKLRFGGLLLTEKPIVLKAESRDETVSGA

As for `C/C=C/c1ccc(OC)cc1`, the result in assay [1], in [2], in [3], in assay [4], in [5] and in [6] was inactive. The result (with CYP3A5 (gene 1577); in assay [7]; in [8]; in assay [9]) was inactive.
For the compound `O=Cc1ccccc1C=O`, the outcome in assay [1], in [2], in assay [3], in [4], in [5] and in [6] was inactive. The compound was classed as inactive (with CYP3A5 (gene 1577); in assay [7]; in [8]; in [9]).
On to `CCCCCCCCCCCCCCCCO`, for which the outcome (in assay [1]; in assay [2]; in [4]; in assay [6]; with CYP3A5 (gene 1577); in assay [7]) was inactive. The result in assay [8] was inactive. Moreover, the AC50 in assay [5] was 0.102 µM (active); in assay [9], 50 µM (active).
In the case of `OCC(O)CO`, the call in assay [1], in assay [2], in assay [3], in [4], in assay [5] and in assay [6] was inactive. The outcome (with CYP3A5 (gene 1577); in [7]; in assay [8]; in [9]) was inactive.
For `CC(=O)OC1CC(C)OC(C)O1` (stereo not drawn), the compound was classed as inactive in assay [1], in assay [2], in [3], in assay [4], in assay [5] and in assay [6]. The compound was called inactive (with CYP3A5 (gene 1577); in assay [7]; in [8]; in assay [9]).
As to `CC(C)(C)c1ccccc1`, the compound was called inactive in [1], in assay [2], in assay [3], in assay [4], in assay [5] and in [6]. In addition, the compound was classed as inactive (with CYP3A5 (gene 1577); in assay [7]; in assay [8]; in assay [9]).
In the case of `Oc1ccc(O)cc1`, the compound was classed as inactive in [1], in assay [2], in [3], in [4], in [5] and in assay [6]. For the same compound, the call (with CYP3A5 (gene 1577); in assay [7]; in [8]; in assay [9]) was inactive.
With `O=C(O)CN(CC(=O)O)CC(=O)O`, the outcome in assay [1], in assay [2], in [3], in assay [4], in assay [5] and in assay [6] was inactive. Moreover, the result (with CYP3A5 (gene 1577); in [7]; in assay [8]; in [9]) was inactive.
As to `c1ccc2occc2c1`, the call in [1], in [2], in assay [3], in assay [4], in assay [5] and in assay [6] was inactive. For the same compound, the outcome (with CYP3A5 (gene 1577); in assay [7]; in assay [8]; in [9]) was inactive.
Consider `N[C@@H](Cc1c[nH]c2ccccc12)C(=O)O`, for which the call (in [1]; in assay [2]; in assay [4]; in assay [5]; in [6]; with CYP3A5 (gene 1577)) was inactive. Besides, the compound was classed as inactive in assay [7], in [8] and in assay [9].
With `Oc1ccccc1O`, the compound was classed as inactive (in assay [1]; in assay [3]; in assay [4]; in assay [5]; in assay [6]; with CYP3A5 (gene 1577)). Moreover, the result in [7], in assay [8] and in assay [9] was inactive.
As for `OCC(CO)n1cnc(-c2ccc(F)cc2)c1-c1ccnc(Oc2ccccc2)n1`, the AC50 in assay [1] is 3.72 µM (active); in assay [4], 20.7 µM (active); in assay [6] it was 7.88 µM (active); in [7], 11.2 µM (active); in [8], 16.6 µM (active). For the same compound, the result (in assay [2]; in assay [5]; with CYP3A5 (gene 1577); in assay [9]) was inactive.
On to `C#CC(O)C(CC)CCCC` (stereo not drawn), for which the compound was classed as inactive (in assay [1]; in [2]; in assay [4]; in [5]; in assay [6]; with CYP3A5 (gene 1577)). Moreover, the compound was classed as inactive in [7], in assay [8] and in [9].
As to `CCCCC(CC)CO` (stereo not drawn), the compound was called inactive (in [1]; in assay [2]; in [4]; in assay [5]; in assay [6]; with CYP3A5 (gene 1577)). Also, the result in assay [7], in assay [8] and in assay [9] was inactive.
Turning to `Cc1cc(SC2=C(O)C[C@@](CCc3ccc(N)cc3)(C(C)C)OC2=O)c(C(C)(C)C)cc1CO`, the AC50 is 0.344 µM (active) in assay [1]; 0.151 µM (active) in assay [6]; 3.12 µM (active) in [7]; 1.67 µM (active) in assay [8]; 16.1 µM (active) in assay [9]. Moreover, the result (in [2]; in [4]; in assay [5]; with CYP3A5 (gene 1577)) was inactive.
For the compound `COc1ccc(C(=O)Nc2nc3ccccc3c(NCc3ccccc3)c2C#N)cc1`, the call in assay [1], in assay [3] and in assay [5] was inactive. For the same compound, the AC50 in [4] is 21.7 µM (active); in assay [6], 14.3 µM (active); with CYP3A5 (gene 1577) it was 2.67 µM (active); in assay [7], 18 µM (active); in assay [8], 27.1 µM (active); in [9], 17.8 µM (active).
As for `Cc1cc(Cc2ccc(N)c(C)c2)ccc1N`, the AC50 is 4.94 µM (active) in [1], 50 µM (active) in [3], 10.8 µM (active) in assay [6] and 5.09 µM (active) in assay [9]. The call (in [4]; in assay [5]; with CYP3A5 (gene 1577); in assay [7]; in [8]) was inactive.
Take `CC1(C)C(=O)NC(=O)N1CO`: the compound was called inactive (in assay [1]; in assay [3]; in assay [4]; in assay [5]; in assay [6]; in the assay with CYP3A5 (gene 1577)). The compound was called inactive in assay [7], in assay [8] and in assay [9].
For `CC(C)(O)c1ccc(CNC(=O)c2cccnc2Oc2ccc(F)cc2)cc1`, the AC50 is 8.47 µM (active) in assay [1], 9.92 µM (active) in [6], 21.9 µM (active) in [7] and 26.6 µM (active) in assay [8]. Besides, the outcome (in [3]; in assay [4]; in assay [5]; with CYP3A5 (gene 1577); in assay [9]) was inactive.
On to `C=CCCCCCCCCCCCC`, for which the call (in [1]; in assay [2]; in assay [4]; in assay [5]; in [6]; in the assay with CYP3A5 (gene 1577)) was inactive. Also, the compound was called inactive in assay [7], in assay [8] and in assay [9].

(Values after PubChem BioAssay (EPA / NIEHS).)
